In the library only some 18% were active in any assay of this set; here they are far more common.
TDP1 cell noCPT – qHTS for Inhibitors of human tyrosyl-DNA phosphodiesterase 1 (TDP1): qHTS in cells in absence of CPT; DT40 Tdp1-/- hTDP1 cells, no CPT, ATP luminescence, 48 h; Potency, µM (top dose mostly 46.2 µM), usual class: inhibitors; 15% of 420,000 active; AID 686978, 2013; further: nearly all actives have a fitted effect of over 55% in size
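Chicken DT40 Tdp1-/- cells complemented with human TDP1, screened without camptothecin (DMSO vehicle only), 400 cells/well. Compounds pin-transferred, cells incubated at 37 °C for at least 48 hr. Growth read as ATP-dependent luminescence (CellTiter-Glo, 30 min at RT).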
CtBP-E1A blk – inhibitors of CtBP/E1A interaction | activity change, % (concentration not given with the values) | AlphaScreen GST-E1A/His-CtBP binding, 1536-well; stronger effect = lower value | 0.49% of 340,000 active; in the data active means activity change below about -65%; inconclusive means mostly about -30% to -63%
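GST-E1A and His-tagged CtBP (125 nM each as 5X stock) were preincubated with pin-transferred compound for 2 h at 37 °C in the dark, then glutathione donor and nickel acceptor beads were added for 1 h before AlphaScreen reading.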
TDP1 inh – TDP1 (human) enzyme inhibition | Q9NUW8 | Potency, µM (series often up to 130 µM), hits mostly inhibitors | recombinant TDP1, AlphaScreen DNA substrate cleavage | AID 485290 | 0.28% of 350,000 active; further: nearly all actives have a fitted effect of over 40% in size
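Signal: AlphaScreen proximity between streptavidin donor and anti-FITC acceptor beads on intact substrate. Reaction: Tdp1 1 nM, substrate 15 nM final, 5 min RT after 15 min compound preincubation.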
Six1-Eya2 inh – Six1/Eya2 interaction inhibition; AlphaScreen GST-Six1/His-Eya2 binding, biochemical; stronger effect = lower value; activity change, % (no concentration beside the values); 0.56% of 360,000 active; in the data active means activity change below about -65%; inconclusive means mostly about -30% to -63%
Target sequence (O00167 whole entry, looked up): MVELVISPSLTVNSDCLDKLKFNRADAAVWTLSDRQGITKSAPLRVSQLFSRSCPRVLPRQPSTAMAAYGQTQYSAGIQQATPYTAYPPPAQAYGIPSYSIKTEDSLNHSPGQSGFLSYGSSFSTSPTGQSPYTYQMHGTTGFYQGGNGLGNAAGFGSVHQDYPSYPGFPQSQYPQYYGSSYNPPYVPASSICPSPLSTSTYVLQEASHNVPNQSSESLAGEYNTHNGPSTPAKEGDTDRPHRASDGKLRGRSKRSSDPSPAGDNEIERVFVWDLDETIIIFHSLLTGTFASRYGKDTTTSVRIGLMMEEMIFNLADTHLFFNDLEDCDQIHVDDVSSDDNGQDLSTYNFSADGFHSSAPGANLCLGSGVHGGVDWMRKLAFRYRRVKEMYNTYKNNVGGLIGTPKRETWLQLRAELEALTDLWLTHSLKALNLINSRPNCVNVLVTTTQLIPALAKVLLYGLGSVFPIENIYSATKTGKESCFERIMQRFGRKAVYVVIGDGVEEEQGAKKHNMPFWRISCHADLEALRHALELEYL
Target sequence (Q15475 whole entry, looked up): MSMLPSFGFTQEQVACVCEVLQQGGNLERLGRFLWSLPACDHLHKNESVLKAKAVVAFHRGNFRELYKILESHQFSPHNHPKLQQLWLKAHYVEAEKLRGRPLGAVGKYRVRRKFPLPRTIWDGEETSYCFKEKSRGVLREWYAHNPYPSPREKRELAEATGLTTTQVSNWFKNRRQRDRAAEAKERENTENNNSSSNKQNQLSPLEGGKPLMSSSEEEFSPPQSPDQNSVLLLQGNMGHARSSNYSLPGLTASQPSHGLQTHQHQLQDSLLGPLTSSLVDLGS
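GST-Six1 + His-Eya2 (5X stock: 250/500 nM); Tris pH 8.0, 300 mM NaCl, 0.05% BSA, 0.02% Tween 20; GSH donor/Ni acceptor beads; 1 h 37 °C dark; AlphaScreen readout.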
TDP1 cell CPT – growth inhibition of DT40 Tdp1-/-;hTDP1 cells with camptothecin (screen for TDP1 inhibitors). chicken DT40 Tdp1-/-;hTDP1 cells + 20 nM CPT, ATP luminescence, 48 h. Potency, µM (series often up to 46.2 µM), most hits filed as inhibitors. 12% of 420,000 active. AID 686979; further: nearly all actives have a fitted effect of over 55% in size
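Cell growth measured by CellTiter-Glo luminescence after a minimum 48 h, 37 C compound exposure with 20 nM CPT in Tdp1-knockout DT40 cells stably expressing hTDP1, seeded 400/well; qHTS titration format.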
IL1B secr inh – inflammasome signaling inhibition, IL-1 beta readout. activity change, % at 57.5 µM. AID 743279. THP-1 LPS/ATP IL-1B secretion, AlphaLISA, 16 h; stronger effect = lower value. 4.7% of 360,000 active; in the data active means activity change below about -50%; inconclusive means mostly about -30% to -49%
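THP-1 cells pretreated 1 hr with compounds (up to 57.5 uM final), then stimulated with LPS (250 ng/mL final) plus ATP (1.25 mM final); secreted IL-1B measured by AlphaLISA after 16 hr, decreased signal indicating inhibition.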
A number is an active result; n = inactive; u = inconclusive; x = no result given; [ ] = another dose, or the depositor's remark. Unless noted, the call rests on the fitted dose curve; in most records, active means well fitted curve in the direction sought with a large enough effect; inconclusive means small, poorly fitted or top-dose-only effect, or another doubt; inactive means no such curve, though single readings can be large; an effect the other way counts as inactive or inconclusive.

SMILES	TDP1 cell noCPT	CtBP-E1A blk	TDP1 inh	Six1-Eya2 inh	TDP1 cell CPT	IL1B secr inh
CC(C)Oc1cccc(C(=O)Nc2ccc3oc(-c4cccc(Cl)c4)nc3c2)c1	16.4µM	x	n[12.3 µM]	x	u	x
Cc1cc(NC(=O)CSc2nc3ccccc3c(=O)n2C2CCCC2)no1	0.92µM	n	n	n	1µM	n
CC1CCN(CCCCOc2ccccc2[N+](=O)[O-])CC1	n	n	n	n	n	-62
CC(=O)c1ccc(NC(=O)CN(C)S(=O)(=O)c2cc3c(cc2C)NC(=O)CO3)cc1	u	x	n	x	n	x
Cc1csc(NC(=O)CCN2C(=O)c3ccccc3S2(=O)=O)n1	n	n	n	n	n	n
CCc1ccc(NC(=O)C(C)n2nnc3sc(-c4ccccc4)cc3c2=O)cc1 (centres undefined)	u	x	n	x	u	x
Cn1nnnc1SCC(=O)N1CCN(S(=O)(=O)c2ccc(Cl)cc2)CC1	n	n	n	n	n	n
N#CCCN(C(=O)COC(=O)C1CCN(S(=O)(=O)c2cccs2)CC1)c1ccccc1	n	n	n	n	n	n
CCOC(=O)c1sc(NC(=O)c2cc3nc(-c4ccc(Br)cc4)cc(C(F)(F)F)n3n2)c(C(=O)OCC)c1C	23µM	x	n	x	u	x
Cc1ccc(S(=O)(=O)Oc2ccccc2N2C(=O)C3C4CCC(C4)C3C2=O)cc1 (centres undefined)	n	n	n	n	n	n
CC(=O)NCCC(=O)N1CCc2c([nH]c3ccccc23)C1c1cccc(Cl)c1 (centres undefined)	14.6µM	n	n	n	u	n
Cn1cc(CN2CCCC(CO)(Cc3cccc(Cl)c3)C2)cn1 (centres undefined)	u	n	n	n	n	n
O=C(CSc1nnc(-c2cnccn2)n1Cc1ccco1)c1ccc(Cl)cc1	u	n	n	n	23.1µM	n
CN(C)CCCN1C(=O)c2cccc3cccc(c23)C1=O	u	n	n	n	u	-89
Cc1ccc(NC(=O)c2cc(=O)c3ccccc3o2)cc1S(=O)(=O)N1CCOCC1	11.6µM	x	n	u	18.4µM	n
COc1ccccc1-c1cnc(C(O)c2ccc(C)cc2)[nH]1 (centres undefined)	18µM	n	x	n	n	n
Cc1ccsc1C(=O)Nc1ccc(F)c([N+](=O)[O-])c1	u	n	n	n	n	u
CC1CCN(S(=O)(=O)c2ccc3c(ccc(=O)n3CC(=O)Nc3cccc(F)c3)c2)CC1	13µM	x	n	x	14.6µM	x
CC(C)CC(NC(=O)CCl)c1ccccc1 (centres undefined)	u	n	n	n	n	n
COCCOC(=O)c1c(C)oc2ccc(NS(=O)(=O)c3ccc(C)cc3)cc12	26µM	x	n	n	u	n
OC(CNc1ccnc2cc(Cl)ccc12)CNC1CCCCC1 (centres undefined)	16.4µM	n	x	n	18.4µM	-114.5
Cc1ccccc1-c1nc(NCC2CC2)nc2ccsc12	u	n	x	n	23.1µM	n
C/C(Cn1cnc([N+](=O)[O-])n1)=N\NC(=O)c1ccc(F)cc1	n	n	n	n	n	n
COc1ccc(CC(=O)Nc2nc(-c3ccc(OC)c(OC)c3)cs2)cc1OC	21µM	n	n	n	u	-86
COc1ccc(C2CC(c3ccc4ccccc4c3)=NN2C(=O)CNC2CCCCC2)cc1 (centres undefined)	13µM	x	n	n	15µM	-51
SMILES	TDP1 cell noCPT	CtBP-E1A blk	TDP1 inh	Six1-Eya2 inh	TDP1 cell CPT	IL1B secr inh
COc1ccccc1N1CCN(CC(O)COc2ccc(C)cc2C)CC1 (centres undefined)	u	n	x	n	u	-64.7
COc1ccc2c(c1)sc1nc(-c3ccccc3)cn12	0.92µM	n	x	n	0.52µM	u
O=C(OCC(=O)N1N=C(c2ccc(Cl)cc2)CC1c1ccco1)c1cncc(Br)c1 (centres undefined)	23.1µM	n	n	n	u	u
O=C(NCc1ccc2c(c1)OCO2)c1cc2n(n1)C(C(F)(F)F)CC(c1ccc3c(c1)OCO3)N2 (centres undefined)	n	n	n	n	u	n
CC(C)N(C(=O)Nc1ccc2nsnc2c1)C(C)C	u	u	n	n	u	u
COC(=O)c1cc(NC(=O)c2cc(-c3ccc(C(F)(F)F)cc3)oc2C(F)(F)F)ccc1N1CCOCC1	20.6µM	n	n	n	u	n
CC1Sc2ccc(S(=O)(=O)N3CCC(C(=O)Nc4cccc(Cl)c4)CC3)cc2NC1=O (centres undefined)	18µM	n	n	n	u	u
